Assay outcomes: PubChem, National Center for Advancing Translational Sciences (NCATS)
This is a sample that favours compounds with a hit; in the whole collection about 3.1% have one here.
PLK1 PBD block – PLK1 (human) polo-box domain binding inhibition; Plk1 PBD binding of FITC phosphopeptide, fluorescence polarization; Potency, µM, without a hit: max response, negative = inhibition, usual class: inhibitors; 360,000 compounds, 2.8% hits; also: potency is read from the fitted curve at half-maximal effect; series mostly up to about 57 µM; nearly all actives have a fitted effect of over 65% in size
GCN5L2 inh – blocks human GCN5L2 histone acetyltransferase; Q92830; GCN5L2 HAT assay, ThioGlo1 CoA-SH fluorescence; Potency, µM (top dose mostly 58.9 µM), inactives show at the highest dose activity change, negative = inhibition, actives largely listed as inhibitors; 390,000 compounds, 0.21% hits; AID 504327; also: potency is read from the fitted curve at half-maximal effect
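GCN5L2 (20nM final) in 50mM HEPES, 0.1mM EDTA pH 7.5, 0.01% Tween-20 was preincubated 15 min at room temperature with compound, then given ThioGlo1 (50uM), H3(1-25) peptide (75uM) and acetyl-CoA (70uM); CoA-thiol fluorescence (Ex340/Em540) was read at 0 and 20 min.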
VDR inhibitor – vitamin D3 receptor (human) inhibition; P11473; VDR-SRC2-3 peptide fluorescence polarization, 2 h; Potency, µM, for inactives: max response, negative = inhibition, usual class: inhibitors; 400,000 compounds, 0.93% hits; AID 504847; also: potency is read from the fitted curve at half-maximal effect
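Fluorescence polarization assay of small-molecule disruption of VDR binding to coregulator peptide SRC2-3. Compounds and controls pin-transferred, then read after 2 h incubation at ambient room temperature.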
GLS inh – blocks human kidney-isoform glutaminase activity; GLS enzymatic activity, qHTS titration; Potency, µM (series often up to 45.5 µM), without a hit: at the highest dose activity change, negative = inhibition, most hits filed as inhibitors; 410,000 compounds, 0.21% hits; AID 624170; also: potency is read from the fitted curve at half-maximal effect
Target sequence (O94925 whole entry, looked up, canonical isoform): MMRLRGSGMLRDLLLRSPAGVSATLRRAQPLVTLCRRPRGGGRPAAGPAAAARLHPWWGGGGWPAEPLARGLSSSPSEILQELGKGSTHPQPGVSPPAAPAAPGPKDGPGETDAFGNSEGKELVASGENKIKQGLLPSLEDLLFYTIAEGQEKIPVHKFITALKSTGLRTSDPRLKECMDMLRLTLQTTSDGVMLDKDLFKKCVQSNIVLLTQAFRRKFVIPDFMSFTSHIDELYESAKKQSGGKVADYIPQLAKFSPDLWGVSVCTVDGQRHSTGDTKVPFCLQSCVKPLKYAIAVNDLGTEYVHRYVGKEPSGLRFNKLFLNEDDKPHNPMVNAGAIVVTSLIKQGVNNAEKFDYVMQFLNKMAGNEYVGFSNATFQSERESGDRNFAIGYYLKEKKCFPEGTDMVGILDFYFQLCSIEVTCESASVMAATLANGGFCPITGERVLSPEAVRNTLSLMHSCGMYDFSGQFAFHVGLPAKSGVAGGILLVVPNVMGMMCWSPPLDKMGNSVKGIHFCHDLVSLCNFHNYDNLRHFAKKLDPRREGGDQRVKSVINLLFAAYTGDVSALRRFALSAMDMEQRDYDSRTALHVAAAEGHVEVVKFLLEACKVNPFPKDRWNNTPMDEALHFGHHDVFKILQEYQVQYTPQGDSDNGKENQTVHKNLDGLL
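Glutamate formation by hKGA was monitored fluorometrically using coupled glutamate oxidase, HRP and Amplex Red. Substrate was added as 1 mM L-glutamine solution; incubation was 30 min at RT after an initial read.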
PI4K2A inh – blocks human PI4K2A kinase activity; purified PI4K2A, ADP-Glo luminescence, 1 h; active compounds read low; activity change, negative = inhibition, % at 76.9 µM; 420,000 compounds, 0.13% hits; in the data active = activity change below about -50%; inconclusive = mostly about -30% to -49%;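 also: -100% = wells without enzyme as full effect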
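Compounds are screened against recombinant PI4K2A using PI as substrate and ATP, the latter dispensed at 300 microM. Reactions run one hour at ambient temperature before ADP-Glo detection; full inhibition defined by wells lacking enzyme.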
Numbers without * were called inactive; ! = not confirmed by another sample. Unless noted, calls follow the shape of the dose curve; as a rule, active = well fitted curve in the direction sought with a large enough effect; inconclusive = small, poorly fitted or top-dose-only effect, or another doubt; inactive = no such curve, though single readings can be large; an effect the other way counts as inactive or inconclusive. Unless noted, % is scaled to controls: 0 for no effect and ±100 for the full control effect.

Brc1ccccc1Cn1nnc(-c2ccc(N3CCOCC3)cc2)n1 was read as PI4K2A inh -2.
C=C(C)C(=O)Nc1cccc(C2=NOC3(C2)C[C@@H](C(N)=O)N(C(=O)C(=C)C)C3)c1 (some centres undefined) was read as PLK1 PBD block -27%, GCN5L2 inh 0%, VDR inhibitor -15%, GLS inh -8% and PI4K2A inh -29.
`COc1ccc(CC(=O)Nc2cc(NC(=O)Cc3ccc(OC)c(OC)c3)cc(C(=O)O)c2)cc1OC` gave PLK1 PBD block -11%, GCN5L2 inh -7%, VDR inhibitor 13%, GLS inh -14% and PI4K2A inh 1.
O=C(NCc1ccco1)c1cccc(NC(=O)c2ccccc2)c1 was read as PLK1 PBD block -11%, GCN5L2 inh -1%, VDR inhibitor 1% and PI4K2A inh 1.
Screening COc1ccc(C(=O)/C(Br)=C/C(=O)O)cc1 returned GCN5L2 inh 3%, VDR inhibitor -5% and GLS inh 5%.
CC(NC(=O)Nc1ccccc1O)(C(F)(F)F)C(F)(F)F was read as PLK1 PBD block 27µM*, GCN5L2 inh -7%, VDR inhibitor 10%, GLS inh 68% and PI4K2A inh -8.
`C=CCNc1nc(Cl)nc(Nc2cc(Cl)ccc2OC)n1` gave PLK1 PBD block 21µM*, GCN5L2 inh 1%, VDR inhibitor inconclusive, GLS inh -9% and PI4K2A inh 2.
For COc1ccc(C(=O)C2(C(=O)NCCO)CC(c3ccccn3)=NO2)cc1 (centres undefined) the results were PI4K2A inh 6.
CN(C)c1ccc(-c2cncnc2N(C)Cc2ccco2)cc1 was read as GCN5L2 inh -11% and VDR inhibitor inconclusive.
COc1cc(NC(=O)Cc2noc3ccccc23)cc(OC)c1OC was read as GCN5L2 inh -4%, VDR inhibitor 12%, GLS inh 1% and PI4K2A inh -4.
Screening COc1cc(C=C2C(=O)OC(c3ccccc3)OC2=O)cc(Br)c1O (centres undefined) returned PLK1 PBD block inconclusive, GCN5L2 inh -14%, VDR inhibitor -8%, GLS inh 10% and PI4K2A inh 0.
Screening O=C(COc1ccc(Br)cc1)N/N=C1/SCC(=O)N1Cc1ccco1 returned PLK1 PBD block 24µM*, GCN5L2 inh 6%, VDR inhibitor inconclusive, GLS inh 0% and PI4K2A inh 3.
For CC(=O)c1cnc(-c2ccccn2)s1 the results were PLK1 PBD block 21µM*, GCN5L2 inh -10%, VDR inhibitor -29%, GLS inh inconclusive and PI4K2A inh 2.
Screening COc1cccc(/C=C2/C(=O)NN(c3ccccc3)C2=O)c1 returned PLK1 PBD block 5.3µM*, GCN5L2 inh -7%, VDR inhibitor inconclusive, GLS inh inconclusive and PI4K2A inh -3.
`Cc1cc(/C=c2/sc3nc4ccccc4n3c2=O)c(C)n1-c1ccccn1` gave PLK1 PBD block -8%, GCN5L2 inh -9%, VDR inhibitor -5%, GLS inh 2% and PI4K2A inh -8.
For CCOc1ccc2c(c1)C(C)=CC(C)(C)N2 the results were PLK1 PBD block -2%, GCN5L2 inh -10%, VDR inhibitor 45µM*!, GLS inh -7% and PI4K2A inh -10.
For CC(C)(C)c1nnc(NC(=O)c2ccc3c(c2)OCO3)s1 the results were PLK1 PBD block 6µM*, GCN5L2 inh inconclusive, VDR inhibitor 79µM*, GLS inh 49% and PI4K2A inh -1.
Screening O=C(O)C(=O)/C(=C\c1cccc2ccccc12)c1ccc2ccccc2n1 returned PLK1 PBD block 67µM*, GCN5L2 inh -2%, VDR inhibitor 2%, GLS inh 41% and PI4K2A inh 4.
Screening Cn1c(-c2ccccc2)c(C#Cc2ccc(N)cc2)c2ccccc21 returned PLK1 PBD block -6%, GCN5L2 inh 1%, VDR inhibitor -9%, GLS inh 9% and PI4K2A inh -13.
For CC(C)CC(NC(=O)C(COCc1ccccc1)NC(=O)OC(C)(C)C)C(=O)NN (centres undefined) the results were PLK1 PBD block 27µM*, GCN5L2 inh -7%, VDR inhibitor -22%, GLS inh 11% and PI4K2A inh -3.
Screening CCc1ccc(NC(=O)CSc2ccc(-c3ccco3)nn2)cc1 returned PLK1 PBD block 19µM*, GCN5L2 inh -5%, VDR inhibitor 79µM*, GLS inh inconclusive and PI4K2A inh -3.
c1nc(SSc2ncnc3nc[nH]c23)c2[nH]cnc2n1 was read as PLK1 PBD block 0.84µM*, VDR inhibitor 25µM*, GLS inh -25% and PI4K2A inh 4.
COc1ccc(/C=N/NC(=O)CCSc2nc3ccccc3s2)cc1 was read as PLK1 PBD block 30µM*, GCN5L2 inh -7%, VDR inhibitor -25%, GLS inh 23% and PI4K2A inh 3.
CCOc1ccc(C(CC(=O)O)NS(=O)(=O)c2ccc(C)cc2)cc1OC (centres undefined) was read as PLK1 PBD block 21µM*, GCN5L2 inh -9%, VDR inhibitor -7%, GLS inh -3% and PI4K2A inh -2.
`CCOC(=O)CC[C@H]1CC[C@]2(CCCN(C(=O)c3ccco3)C2)O1` gave PI4K2A inh 3.
